Test results: the supplement of paper PMC6555819

The sequences below were run on PPARg:RXRa IVT, anti-PPARg (NR concentration 270 nM, RXRa partner concentration 90 nM) (assay: PBM binding z-score (relative to random genomic background probes); higher = stronger binding; sequences stand for … in GC…GCGATTGACAGCGTAGAATGAAGG).
Method in brief: (§1)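 Scanned fluorescence from custom Agilent 4×180K protein-binding microarrays was regression-normalized. Binding z-scores use random background probes as reference. Ligand-free nuclear receptor dimers were incubated on the arrays for 1 h and detected with antibodies against each partner (one per run).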
For TCGAGTAGGTTACGGGGGCATTCACGGATGAAGA, the PBM binding z-score was 6.04.
Work on CTATGTAAGTTAAGGGGGTCATTCAGTTTGAAAG yielded a PBM binding z-score of 5.22.
CTATGTAGGTTATGGGGGTCATTCAGTTTGAAAG gave a PBM binding z-score of 7.49.
For TCGAGTAGGTTACGGGGGCATTCCGGGATGAAGA, the PBM binding z-score was 5.8.
Sequence CTATGTAGGTTAAGGGGGTCATTCACTTTGAAAG has a PBM binding z-score of 7.41.
TCGAGTAGGTTATGGGGGCATTCAGGGATGAAGA showed a PBM binding z-score of 5.17.
With CCGAGTAGGATACGAGGGGGCATTCAGTGCGAAT the PBM binding z-score was 0.975.
For CTATGTAGGTTAAGGGGGTCATTCAGTTTGAAAG, the PBM binding z-score was 7.74.
For TCGAGTAGGTTACGGGGGCGTTCAGGGATGAAGA, the PBM binding z-score was 5.35.
TCGAGTAGGTTACGGGGGCATTAAGGGATGAAGA was tested, and the PBM binding z-score was 6.1.
CCGAGTAGGTTATGAGGGGGCATTCAGTGCGAAT was tested, and the PBM binding z-score was 4.11.
Sequence CCGAGTAGCTTACGAGGGGGCATTCAGTGCGAAT has a PBM binding z-score of 0.528.
Work on TCGAGTAGGTTACGGGGGTATTCAGGGATGAAGA yielded a PBM binding z-score of 5.38.
For CCGTGTAGGTTACGAGGGGGCATTCAGTGCGAAT, the PBM binding z-score was 4.85.
CTATGTAGGGTAAGGGGGTCATTCAGTTTGAAAG showed a PBM binding z-score of 7.72.
Sequence CTATGTAGGTTAAGGGTGTCATTCAGTTTGAAAG has a PBM binding z-score of 7.59.
CCTAGTAGGTTACGAGGGGGCATTCAGTGCGAAT was tested, and the PBM binding z-score was 6.3.

These sequences were tested on PPARg homodimer (NR concentration 180 nM) in the same assay as above.
Method in brief: as §1
In the case of CTGAGTAGGTTACGAGGGGGCATTCAGTGCGAAT, the PBM binding z-score is reported as 1.78.
In the case of TCGAGTAGTTTACGGGGGCATTCAGGGATGAAGA, the PBM binding z-score is reported as 0.685.
Work on CTCTGTAGGTTAAGGGGGTCATTCAGTTTGAAAG yielded a PBM binding z-score of 3.78.
CTATGTAGGTTAAGGGGGGCATTCAGTTTGAAAG was tested, and the PBM binding z-score was 3.9.
CTATGCAGGTTAAGGGGGTCATTCAGTTTGAAAG gave a PBM binding z-score of 2.68.
CCGAGTAGGTTACGAGAGGGCATTCAGTGCGAAT was tested, and the PBM binding z-score was 2.29.
With CTATGTAGGTTAAGGGGGTCGTTCAGTTTGAAAG the PBM binding z-score was 2.23.
CTATGTCGGTTAAGGGGGTCATTCAGTTTGAAAG was tested, and the PBM binding z-score was 6.84.
TCGAGGAGGTTACGGGGGCATTCAGGGATGAAGA was tested, and the PBM binding z-score was 2.53.
TCGAGTAGGTTACAGGGGCATTCAGGGATGAAGA gave a PBM binding z-score of 0.898.
TCGAGTAGGTTACGGGGGCATTTAGGGATGAAGA was tested, and the PBM binding z-score was 1.44.
CTATCTAGGTTAAGGGGGTCATTCAGTTTGAAAG showed a PBM binding z-score of 4.89.
CTATGTAGGTTAAGGGGGTCATTCAATTTGAAAG was tested, and the PBM binding z-score was 5.83.
CCGAGTTGGTTACGAGGGGGCATTCAGTGCGAAT was tested, and the PBM binding z-score was 1.98.
For CTATGTATGTTAAGGGGGTCATTCAGTTTGAAAG, the PBM binding z-score was 5.05.
With TCGAGTAGGTTACCGGGGCATTCAGGGATGAAGA the PBM binding z-score was 0.533.
Sequence TCTAGTAGGTTACGGGGGCATTCAGGGATGAAGA has a PBM binding z-score of 2.93.
TCGAGTAGGTTACGGGGCCATTCAGGGATGAAGA was tested, and the PBM binding z-score was 0.412.
In the case of CCGGGTAGGTTACGAGGGGGCATTCAGTGCGAAT, the PBM binding z-score is reported as 1.56.
TCGAGTAGGTTACGGGGGCATTCAAGGATGAAGA gave a PBM binding z-score of 1.38.
CTAAGTAGGTTAAGGGGGTCATTCAGTTTGAAAG was tested, and the PBM binding z-score was 3.59.
For TCGAGTAGCTTACGGGGGCATTCAGGGATGAAGA, the PBM binding z-score was 0.346.
TCGAGTAGGTTACGGGGGCATTCACGGATGAAGA gave a PBM binding z-score of 2.12.
CTATGTAAGTTAAGGGGGTCATTCAGTTTGAAAG gave a PBM binding z-score of 3.28.
CTATGTAGGTTATGGGGGTCATTCAGTTTGAAAG was tested, and the PBM binding z-score was 4.13.
Sequence TCGAGTAGGTTACGGGGGCATTCCGGGATGAAGA has a PBM binding z-score of 1.57.
Work on CTATGTAGGTTAAGGGGGTCATTCACTTTGAAAG yielded a PBM binding z-score of 3.47.
TCGAGTAGGTTATGGGGGCATTCAGGGATGAAGA gave a PBM binding z-score of 1.07.
In the case of CCGAGTAGGATACGAGGGGGCATTCAGTGCGAAT, the PBM binding z-score is reported as 0.513.
CTATGTAGGTTAAGGGGGTCATTCAGTTTGAAAG was tested, and the PBM binding z-score was 3.66.
Work on TCGAGTAGGTTACGGGGGCGTTCAGGGATGAAGA yielded a PBM binding z-score of 2.99.
With TCGAGTAGGTTACGGGGGCATTAAGGGATGAAGA the PBM binding z-score was 1.98.
CCGAGTAGGTTATGAGGGGGCATTCAGTGCGAAT showed a PBM binding z-score of 1.86.
CCGAGTAGCTTACGAGGGGGCATTCAGTGCGAAT showed a PBM binding z-score of 0.745.
TCGAGTAGGTTACGGGGGTATTCAGGGATGAAGA showed a PBM binding z-score of 1.51.
With CCGTGTAGGTTACGAGGGGGCATTCAGTGCGAAT the PBM binding z-score was 2.84.
Work on CTATGTAGGGTAAGGGGGTCATTCAGTTTGAAAG yielded a PBM binding z-score of 4.11.
CTATGTAGGTTAAGGGTGTCATTCAGTTTGAAAG was tested, and the PBM binding z-score was 1.32.
Work on CCTAGTAGGTTACGAGGGGGCATTCAGTGCGAAT yielded a PBM binding z-score of 3.88.

Each sequence was assayed on PXR:RXRa (NR concentration 270 nM, RXRa partner concentration 90 nM) in the same assay as above.
Method in brief: as §1
CTGAGTAGGTTACGAGGGGGCATTCAGTGCGAAT gave a PBM binding z-score of 4.54.
Work on TCGAGTAGTTTACGGGGGCATTCAGGGATGAAGA yielded a PBM binding z-score of 2.74.
Sequence CTCTGTAGGTTAAGGGGGTCATTCAGTTTGAAAG has a PBM binding z-score of 6.17.
With CTATGTAGGTTAAGGGGGGCATTCAGTTTGAAAG the PBM binding z-score was 4.18.
With CTATGCAGGTTAAGGGGGTCATTCAGTTTGAAAG the PBM binding z-score was 5.97.
CCGAGTAGGTTACGAGAGGGCATTCAGTGCGAAT gave a PBM binding z-score of 5.07.
In the case of CTATGTAGGTTAAGGGGGTCGTTCAGTTTGAAAG, the PBM binding z-score is reported as 3.86.
CTATGTCGGTTAAGGGGGTCATTCAGTTTGAAAG was tested, and the PBM binding z-score was 5.84.
TCGAGGAGGTTACGGGGGCATTCAGGGATGAAGA gave a PBM binding z-score of 4.07.
TCGAGTAGGTTACAGGGGCATTCAGGGATGAAGA was tested, and the PBM binding z-score was 1.17.
TCGAGTAGGTTACGGGGGCATTTAGGGATGAAGA gave a PBM binding z-score of 3.25.
Work on CTATCTAGGTTAAGGGGGTCATTCAGTTTGAAAG yielded a PBM binding z-score of 6.
CTATGTAGGTTAAGGGGGTCATTCAATTTGAAAG gave a PBM binding z-score of 5.67.
Sequence CCGAGTTGGTTACGAGGGGGCATTCAGTGCGAAT has a PBM binding z-score of 3.41.
In the case of CTATGTATGTTAAGGGGGTCATTCAGTTTGAAAG, the PBM binding z-score is reported as 5.85.
For TCGAGTAGGTTACCGGGGCATTCAGGGATGAAGA, the PBM binding z-score was 0.554.
TCTAGTAGGTTACGGGGGCATTCAGGGATGAAGA showed a PBM binding z-score of 3.79.
TCGAGTAGGTTACGGGGCCATTCAGGGATGAAGA gave a PBM binding z-score of 0.639.
CCGGGTAGGTTACGAGGGGGCATTCAGTGCGAAT gave a PBM binding z-score of 5.
Sequence TCGAGTAGGTTACGGGGGCATTCAAGGATGAAGA has a PBM binding z-score of 3.1.
CTAAGTAGGTTAAGGGGGTCATTCAGTTTGAAAG showed a PBM binding z-score of 5.74.
TCGAGTAGCTTACGGGGGCATTCAGGGATGAAGA gave a PBM binding z-score of 2.21.
With TCGAGTAGGTTACGGGGGCATTCACGGATGAAGA the PBM binding z-score was 3.21.
With CTATGTAAGTTAAGGGGGTCATTCAGTTTGAAAG the PBM binding z-score was 5.6.
With CTATGTAGGTTATGGGGGTCATTCAGTTTGAAAG the PBM binding z-score was 6.22.
For TCGAGTAGGTTACGGGGGCATTCCGGGATGAAGA, the PBM binding z-score was 3.08.
CTATGTAGGTTAAGGGGGTCATTCACTTTGAAAG gave a PBM binding z-score of 5.59.
For TCGAGTAGGTTATGGGGGCATTCAGGGATGAAGA, the PBM binding z-score was 2.72.
With CCGAGTAGGATACGAGGGGGCATTCAGTGCGAAT the PBM binding z-score was 2.31.
Sequence CTATGTAGGTTAAGGGGGTCATTCAGTTTGAAAG has a PBM binding z-score of 6.09.
TCGAGTAGGTTACGGGGGCGTTCAGGGATGAAGA was tested, and the PBM binding z-score was 2.69.
In the case of TCGAGTAGGTTACGGGGGCATTAAGGGATGAAGA, the PBM binding z-score is reported as 2.76.
CCGAGTAGGTTATGAGGGGGCATTCAGTGCGAAT showed a PBM binding z-score of 4.85.
Work on CCGAGTAGCTTACGAGGGGGCATTCAGTGCGAAT yielded a PBM binding z-score of 2.64.
Work on TCGAGTAGGTTACGGGGGTATTCAGGGATGAAGA yielded a PBM binding z-score of 2.09.
Sequence CCGTGTAGGTTACGAGGGGGCATTCAGTGCGAAT has a PBM binding z-score of 5.31.
CTATGTAGGGTAAGGGGGTCATTCAGTTTGAAAG showed a PBM binding z-score of 5.91.
For CTATGTAGGTTAAGGGTGTCATTCAGTTTGAAAG, the PBM binding z-score was 1.38.
Sequence CCTAGTAGGTTACGAGGGGGCATTCAGTGCGAAT has a PBM binding z-score of 5.02.
